Screens as filed in PubChem.
VACV E9 pol inh = inhibitors of vaccinia virus processive DNA synthesis (E9 polymerase) | normalized absorbance, % (no concentration beside the values) | 46,000 tested, 0.94% active | in vitro processive DNA synthesis, absorbance read-out; hits give low values; in the data active means normalized absorbance mostly below about 85%, no sharp cut-off; inactive means mostly above about 86%
Large screens that a line does not name were inactive. This is one part of a sample in which hits are shown more often than they occur.

CN(C)c1ccc(C2OCCO2)cc1	none
CCNc1nc(SCc2ccc(Cl)cc2)nc2sc3c(c12)CCN(C)C3	VACV E9 pol inh 52.7
O=C(c1ccccc1)c1cc(Br)ccc1NC(=O)C1CC1	none
CN(C)S(=O)(=O)c1ccc(C(=O)Nc2nccs2)cc1	none
Cc1[nH]c2ccccc2c1C(Nc1ccccc1)c1ccccn1 (stereo not drawn)	none
O=C(c1ccc(F)cc1)N1CCCCC(Sc2ncnc3sc4c(c23)CCC4)C1=O (stereo not drawn)	none
O=C1CCCN1c1ccc(C(=O)n2ccnc2)cc1	none
O=c1c2ccccc2nc(SCc2ccccc2F)n1CCc1ccccc1	none
CC(CBr)(NS(=O)(=O)c1ccccc1)c1ccccc1 (stereo not drawn)	VACV E9 pol inh 64.9
O=C(/C=C/c1cccs1)Nc1ccc(Nc2ccccc2)cc1	none
O=C(CCS(=O)(=O)c1ccc(Br)cc1)N1CC(=O)N(CCc2ccccc2)C(=O)C1	none
CS(=O)(=O)N1CCN=C1SCc1ccc(Cl)c(Cl)c1	VACV E9 pol inh 56.1
COc1ccc(S(=O)(=O)N2CCN=C2SC)cc1	none
O=C(Cc1ccccc1)Sc1ncn[nH]1	none
Cc1c(N=CC(O)CN2CC3CC(C2)c2cccc(=O)n2C3)c(=O)n(-c2ccccc2)n1C (stereo not drawn)	none
O=C(Oc1cccnc1)c1cccc(Br)c1	none
O=C1CC(Sc2ccc3ccccc3c2)C2COC1O2 (stereo not drawn)	VACV E9 pol inh 36
Cc1ccc(C)c(CSC2=NCCN2C(=O)COc2ccccc2)c1	none
O=C1NC(=O)N(c2ccccc2)C(=O)/C1=C/c1ccco1	none
CCOc1ccc(CC(=O)NCc2ccc3[nH]c(C)cc3c2)cc1	none
Nc1cc(=O)n(Cc2ccccc2)c(=O)n1-c1ccccc1	none
O=C1CC(N2C(=O)C3CC=CCC3C2=O)C2COC1O2 (stereo not drawn)	none
Cc1c(CN(C)C)c2c(n1Cc1ccccc1)C(=O)c1ccc(Br)cc1-2	VACV E9 pol inh 68.3
O=C(c1cccs1)C1C2C(=O)C3OCC(O3)C12 (stereo not drawn)	none
Cc1c(C(=O)O)cc(-c2ccccc2)n1CCSCc1c(F)cccc1Cl	VACV E9 pol inh 81.6
O=C1Nc2ccccc2/C1=C/C=C/c1ccco1	VACV E9 pol inh 65.7
NC(=O)c1cc(Br)c(O)c(Br)c1	none
O=C(O)c1ccc(CSCc2c(F)cccc2Cl)o1	none
C/C(CC(=O)c1ccccc1)=N\n1cnnc1	none
CCOC(=O)c1sc(NC(=O)CCOc2ccccc2)cc1C	none
O=C(COC(=O)c1ccccc1OCc1ccccc1)c1ccc(F)cc1	none
CSc1nc2ccc3nc(NC(=O)c4ccccc4Cl)sc3c2s1	none
COc1cccc(/C=C2/SC(=S)N(CCC(=O)N3CCCCC3)C2=O)c1	none
CN(C1CCCCC1)S(=O)(=O)c1ccc(C(=O)Nc2nccs2)cc1	none
CCCN1C(=O)/C(=C2\SC(=S)N(C)C2=O)c2cc(Br)ccc21	none
Nc1ccccc1SCC(=O)N1CCc2ccccc21	VACV E9 pol inh 78.7
O=C(Cn1c(SCc2ccc(F)cc2)nc2cccnc21)N1CCCc2ccccc21	none
CCc1ccc(Nc2c3c(nc4ccccc24)CCC3)cc1	none
O=C1Nc2ccccc2/C1=C/C(=O)c1ccccc1	none
O/N=C(\c1ccccc1)C12CC3CC(CC(C3)C1)C2	none
CC1=C(C#N)C(c2ccccc2)C2=C(CC(c3ccc(Br)cc3)CC2=O)O1 (stereo not drawn)	none
O=C(CSC1=NCCN1)NC(c1ccccc1)c1ccccc1	none
CSc1ncc(Cl)c(C(=O)Oc2ccccc2Cl)n1	none
O=C1OC2(c3ccc(Br)cc3)C(OC(=O)C23CCCC3)C12CCCC2 (stereo not drawn)	none
O=C(NC1=NCCCCCN1)Nc1cccc(Cl)c1	none
O=C1NC(=S)N/C1=C\c1ccco1	none
c1ccc(-c2nnc(-c3ccccc3)o2)cc1	none
COc1cnc(SC)n(C)c1=O	none
CCOC(=O)c1cnc2ccccc2c1NCCO	none
CCSc1nc2c(c(=O)n1-c1ccc(C)cc1)SCC2	none
Nc1[nH]c(=S)ncc1S(=O)(=O)c1ccccc1	none
O=C(Nc1nc(=S)ss1)c1ccccc1Cl	VACV E9 pol inh 69
Cc1ccc(-n2c(=O)c3c(c4cc(C)ccc4n3C)n(CC(N)=O)c2=O)cc1	none
CN1CCN(c2ncnc3scc(-c4ccc(F)cc4)c23)CC1	none
Cc1[nH]c2ccc(OC(F)(F)F)cc2c1CCNC(=O)C1CC=CCC1C(=O)OC(C)C (stereo not drawn)	none
COC(=O)c1sc(NC(=O)c2ccccc2)c(C(=O)OC)c1C	none
CCOC(=O)c1cnc2ccc(C(=O)OC)cc2c1NCCN(C)C	VACV E9 pol inh 52
Cc1ccc(C)n1-c1cccc(N)c1	none
CCN/C(C)=C/c1nsc(Nc2ccc(Cl)c(Cl)c2)n1	none
Nc1nc2ccccc2n1CCN1CCCCC1	none
Cc1ccccc1CS(=O)(=O)c1c[nH]c2ccccc12	none
CN(C)c1ccc(C(=O)OCC(=O)c2cccc(Cl)c2)cc1	none
Oc1ccc(C2(c3ccc(O)cc3)CCCC2)cc1	VACV E9 pol inh 52.9
CN(C)CCCNc1c2c(nc3ccccc13)CCC2	VACV E9 pol inh 26.7
O=C1OCC(c2ccc(Cl)s2)=C1c1cccs1	none
CN1CCN(C(=O)COc2cc(=O)n(C)c3ccccc23)CC1	none
Cn1c(=NC(=O)c2cccc3ccccc23)sc2cc(S(C)(=O)=O)ccc21	none
Cc1cc(C(=O)N2CCN(C3c4ccccc4-c4ccccc43)CC2)c(C)o1	none
N#CC(C#N)=C(Nc1ccccc1Cl)SCc1cccc(F)c1	VACV E9 pol inh 25.8
O=c1c(NCCCN2CCOCC2)c(Br)cnn1-c1ccccc1	none
N#CCSc1cccc[n+]1[O-]	none
CC(C)(C)NC(=O)N1CCN(c2nc(-c3ccccc3)ns2)CC1	VACV E9 pol inh 66
CSc1ccc(Cl)c(C(=O)OCC(=O)N2CCc3ccccc3C2)c1	none
O=C(CSc1ncnc2ccccc12)NC1CCCCC1	none
CN(c1ccc(Cl)cc1)c1cc(=O)n(C)c2ccccc12	VACV E9 pol inh 63.2
CCn1c2ccccc2n2cc(-c3ccccc3)nc12	none
CCOc1ccccc1N(C)C(=O)COc1cc(=O)n(C)c2ccccc12	none
COc1cccc(/C=C/C(=O)OCC(=O)Nc2ccccc2)c1	none
C=C(C)CSc1nnc(SCc2cccc3ccccc23)s1	none
CN(C)/C=C/C=C1C(=O)CCCC1=O	VACV E9 pol inh 45
O=C1Nc2ccccc2/C1=C\C1=Cc2ccccc2OC1	none
O=C1NC(=S)N(c2ccccc2)C(=O)/C1=C/C=C/c1ccco1	VACV E9 pol inh 52.9
CC1=CC(C)(C)N=C(Nc2nc(C)c3cc(C)cc(C)c3n2)N1	VACV E9 pol inh 50.1
COc1ccc(CN(C(=O)/C=C/C(=O)O)C2CC(=O)N(c3ccccc3)C2=O)cc1 (stereo not drawn)	none
O=C(O)CCc1nc2ccc(C(=O)O)cc2[nH]1	none
O=C(NCCc1ccccc1)c1cc2ccccc2nc1Cl	none
c1ccc(-c2csc3nc4ccccc4n23)cc1	none
CN(C)Cc1c[nH]c2ccccc12	none
CCCNC(=O)Cn1c2c(c(-c3ccccc3Cl)cc1=O)CCC2	none
CC1CCc2nc(SC3CC(=O)C4OCC3O4)nc(C(F)(F)F)c2C1 (stereo not drawn)	none
Cc1ccc2cc3cc(C(=O)NCCN4CCN(c5cccc(Cl)c5)CC4)sc3nc2c1	none
Nc1ccc(Br)cc1C(NCC(=O)O)c1ccccc1 (stereo not drawn)	none
Nc1ccccc1-c1nnc(-c2ccc(-c3ccccc3)cc2)o1	VACV E9 pol inh 65.9
COc1ccc(-c2n[nH]c(C(F)(F)F)c2-c2cnn(-c3ccccc3)c2)c(O)c1C	none
O=C(Nc1cccc(C2=NCCN2)c1)Nc1cccc(C2=NCCN2)c1	VACV E9 pol inh 78.4
NC(=O)Cn1c2ccccc2c2nc3ccccc3nc21	none
N#CC(C#N)=C(N)SCc1ccccc1	none
CCCNC(=O)Nc1ccc2c(c1)oc1ccccc12	none
Cc1[nH]n(-c2ccccc2)c(=O)c1Sc1ccc(Cl)cc1	none
COc1ccc(C(Nc2ccccn2)c2c(C)[nH]c3ccccc23)cc1OC (stereo not drawn)	none
CCOC(=O)c1[nH]c(C)c(C(=O)Nc2cc(C)cc(C)c2)c1C	none
CCc1ccc(Nc2c3c(nc4ccccc24)CCCC3)cc1	none
